Assay outcomes (PubChem BioAssay)
An excerpt weighted towards active compounds, which were near 9.5% of everything screened.
RE007 growth inh: less growth of the S. pombe RE007 Vpr strain; S. pombe RE007 Vpr strain, BacTiter-Glo ATP luminescence, 24 h; Potency, µM (highest dose often 92.2 µM), for inactives: at the top dose activity change, negative = less growth, hits mostly inhibitors; 360,000 tested, 0.21% active; AID 651644; active = well fitted falling curve with a large enough effect; inconclusive = small, poorly fitted or top-dose-only effect; inactive = no such curve, though single readings can be large or run the other way; also: % is scaled to controls: 0 for no effect and ±100 for the full control effect; nearly all actives have a fitted effect of over 50% in size
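Fission yeast strain RE007, carrying one chromosomally integrated HIV-1 vpr copy, was seeded at OD 0.01 in PMG+AL medium with 23 nL pinned compound. After 24 h at 30 °C and 99% humidity, viability was read by BacTiter-Glo luminescence.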
Pf growth 48h: P. falciparum growth inhibition at 48 hours (one generation) | P. falciparum luciferase growth in erythrocytes, 48 h | Potency, µM (series often up to 28.7 µM), for inactives: at the highest dose activity change, negative = inhibition, hits mostly inhibitors | 310,000 tested, 5.9% active; active = well fitted inhibition curve with a large enough effect; inconclusive = small, poorly fitted or top-dose-only effect, or another doubt; inactive = no such curve, though single readings can be large or run the other way; also: % is scaled to controls: 0 for no effect and ±100 for the full control effect
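In quantitative HTS format, infected erythrocytes bearing luciferase-reporter parasites were treated for a single generation at 37 C. Luminescence after adding detection reagent served as the growth measure.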
Pf growth 96h: P. falciparum growth inhibition at 96 hour, primary screen for plastid delayed-death inhibitors | P. falciparum luciferase reporter growth, 96 h | Potency, µM (titrated, usually from 28.7 µM), for the others: at the top dose activity change, negative = inhibition, hits mostly inhibitors | 320,000 tested, 6.9% active; active = well fitted inhibition curve with a large enough effect; inconclusive = small, poorly fitted or top-dose-only effect, or another doubt; inactive = no such curve, though single readings can be large or run the other way; also: % is scaled to controls: 0 for no effect and ±100 for the full control effect
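Cell-based qHTS: luciferase-tagged P. falciparum in erythrocytes (2% hematocrit, 0.05% parasitemia final) incubated with compounds for 96 hours, 37 C, 5% CO2; luciferase detection reagent then added and luminescence measured.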
SARS PLP yeast: blocks SARS-CoV papain-like protease in a yeast assay; S. cerevisiae expressing SARS-CoV PLpro, growth rescue; Potency, µM (top dose mostly 32.9 µM), for inactives: at the highest dose activity, positive = growth rescue, hits mostly activators; 330,000 tested, 0.19% active; AID 485353; also: 0% is about no effect; nearly all actives have a fitted effect of over 55% in size
NS1 function inh: inhibitors of influenza NS1 protein function; Potency, µM (highest dose often 46.1 µM), inactives show at the top dose activity, positive = more growth; 270,000 tested, 0.4% active; AID 2326; also: actives are rising curves; nearly all actives have a fitted effect of over 50% in size
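OD600 was taken as the measure of yeast growth restored by compound in an NS1-expressing S. cerevisiae strain. Cells had been washed out of glucose medium and diluted 1:100 into galactose -URA medium, pH 6.0.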
* = called active by the depositor; ? = inconclusive; / = no result given; ! = repeats disagree; [ ] = another dose, or the depositor's remark. Unless noted, calls follow the shape of the full dose curve. Potency is read from the fitted curve at half-maximal effect.

SMILES	RE007 growth inh	Pf growth 48h	Pf growth 96h	SARS PLP yeast	NS1 function inh
COc1ccc(CNCc2cccc(Oc3ccccc3)c2)cc1	-4.0%	73.1%	3.7µM*	-1.7%	/
COc1ccc(NC(=O)c2cc(C3CCCCN3S(=O)(=O)c3ccc(F)cc3F)on2)c(C)c1 (stereo unspecified)	0.9%	/	/	/	/
COc1ccc2cc(CN(Cc3cccs3)Cc3nnnn3Cc3ccccc3)c(=O)[nH]c2c1	-2.4%	9.28µM*	?	-6.6%	27.8%
CNCCC(Oc1ccc(C(F)(F)F)cc1)c1ccccc1 (stereo unspecified)	8.7%[18.4 µM]	14.7µM*	?	-0.3%	-0.7%
CC1CCCCN1S(=O)(=O)c1ccc(C(=O)Nc2ccccc2-c2nc3ccccc3[nH]2)cc1 (stereo unspecified)	12.8%	1.85µM*	?	-15.0%	-5.1%
Cc1cc2c(cc(C(=O)NCc3cccnc3)n2Cc2ccc(Cl)cc2)o1	-4.0%	?	10.4µM*	-1.0%	8.2%
O=c1cc(N2CCc3ccccc3C2)[nH]c(=O)n1-c1ccc(Cl)cc1	-2.5%	51.5%	-19.4%	12.2%	2.4%
O=C(COc1ccc([N+](=O)[O-])cc1)N1CCN(c2nnc(-c3ccccc3)c3ccccc23)CC1	-2.8%	7.7%	12.9%	-0.7%	-38.7%
CS(=O)(=O)c1ccc(NC(=O)CCN2C(=O)C3CC=CCC3C2=O)cc1 (stereo unspecified)	-5.5%	0.0%	-6.7%	?	/
COc1ccc(C(=O)Nc2sc3c(c2C(=O)NCc2ccco2)CCCC3)cc1OC	-5.4%	/	3.29µM*	8.8%	4.5%
Cc1ccc(C(=O)N/C(=C\c2cccs2)C(=O)NCCc2c[nH]c3ccccc23)cc1C	-26.2%	?	?	2.2%	?
CCOc1ccc(NC(=O)CN(C)C(=O)c2cc(C3CC3)nn2-c2ccccc2)cc1OCC	-13.0%	?	-11.0%	1.7%	/
O=C(Nc1ccc2c(c1)OCO2)c1cc2nc(C3CC3)cc(C(F)(F)F)n2n1	11.6%	10.9%	0.0415µM*	2.6%	13.1%
CN(CC(=O)Nc1ccccc1Br)CC(=O)Nc1ccccc1-c1ccccc1	6.4%	?	?	-6.9%	/
CC(C)(C)S(=O)N1Cc2cn(Cc3ccccc3)c(=O)cc2[C@H]1CCO (stereo partly specified)	7.8%	/	/	/	/
Cc1ccc(N(Cc2ccccc2)C(=O)c2cc(S(=O)(=O)N3CCOCC3)ccc2F)cc1	-1.8%	11.7µM*	?	-1.5%	/
CCc1nc2ccc(C(=O)N3CCN(C(=O)c4ccco4)CC3)cn2c1N(C)Cc1nccn1C	4.1%	/	/	/	/
O=C(Nc1ccccc1N1CCCC1)c1cc(=O)[nH]c2ccccc12	2.9%	-6.4%	-3.9%	-0.5%	/
COc1cc(C(=O)N2CCC(NC(=O)C(Cc3ccc(C(C)C)cc3)NC(C)=O)CC2)cc(OC)c1OC (stereo unspecified)	-19.6%	?	10.0%	-3.5%	1.4%
Cc1ccc(S(=O)(=O)N2CCC(C(=O)OCC(=O)N3CC(C)CC(C)C3)CC2)cc1C (stereo unspecified)	6.4%	?	5.4%	-4.2%	/
O=C(CSCc1c(F)cccc1Cl)NNC(=S)NC1CCCCC1	-13.0%	-14.2%	?	7.6%	17.4%
CCCc1nc2c(C)ccc(C)c2c(N)c1CC	-11.5%	13.1µM*	9.28µM*	4.9%	-7.0%
Cc1cc(N2CCCCC2)nc(NCc2ccccc2)n1	-4.0%	3.29µM*	2.94µM*	-5.3%	-119.2%
CC(C)N=C(NS(=O)(=O)c1ccc(Br)cc1)c1ccc(Cl)cc1	13.5%	0.0%	62.8%	0.5%	0.0%
COc1ccc(-c2coc3c(CN4CCCCC4)c(O)c(CN4CCCCC4)c(O)c3c2=O)cc1	/	5.86µM*	88.4%	-0.3%	?
SMILES	RE007 growth inh	Pf growth 48h	Pf growth 96h	SARS PLP yeast	NS1 function inh
COc1ccc(CNS(=O)(=O)c2cc(CN3C(=O)c4cccnc4C3=O)ccc2OC)cc1	-3.9%	9.3%	14.7µM*	2.9%	-1.1%
O=C(Nc1ccc(Cl)c(Cl)c1)c1ccc(Cl)c(Cl)c1	/	77.5%	91.6%	1.7%	4.2%
O=C(Nc1cccnc1)c1ccc2ccccc2c1O	?	65.4%	0.465µM*	-29.0%	-155.2%
COc1ccccc1CC(NC(C)=O)C(=O)NC1CCN(C(=O)Nc2ccccc2F)CC1 (stereo unspecified)	9.9%	-5.9%	-0.5%	2.7%	2.4%
COc1ccc(OC)c(C(O)c2coc3ccc(O)c(CN4CCOCC4)c23)c1 (stereo unspecified)	2.2%	7.38µM*	17.3%	11.8%	?
CC1=NOC(=O)/C1=C\c1ccc(-c2ccccc2Br)o1	?	5.4%	14.7µM*	-15.4%	/
COc1ccc(C2=NN(C(=O)CCC(=O)O)C(c3ccccc3F)C2)cc1 (stereo unspecified)	-1.0%	-21.3%	2.33µM*	6.3%	9.5%
CCOC(=O)C1=C(C)N=c2s/c(=C/c3ccc(OCC(=O)O)c(OC)c3)c(=O)n2C1c1ccc(Cl)cc1 (stereo unspecified)	-21.8%	/	/	/	/
O=C(NC1CCCCC1)N1CCC(c2nc3ccccc3[nH]2)CC1	12.5%	-6.9%	-9.5%	12.8%	-1.4%
Cc1ccc(C2CC(c3ccccc3)n3ncnc3N2)cc1 (stereo unspecified)	-4.7%	-2.0%	13.1µM*	0.1%	-1.9%
CCC1N=C(SC)NC(C)=C1C(=O)c1ccccc1 (stereo unspecified)	-0.2%	0.0%	115.9%	1.9%	/
O=C(NCc1ccc2c(c1)OCO2)c1cccc2c1C(=O)N(C1CCCCC1)C2	-0.5%	12.4%	44.1%	0.5%	-3.8%
FC(F)(F)c1cc(NC(=S)N2c3ccccc3-n3cccc3[C@H]2c2cccnc2)cc(C(F)(F)F)c1	/	/	/	/	-15.9%
CCOc1ccc(-n2c(C)cc(/C=C3/C(=N)N4C(=NC3=O)SN=C4S(C)(=O)=O)c2C)cc1	-9.8%	?	8.28µM*	1.1%	/
CCOC(=O)c1c(/N=C/N(C)C)sc(C=O)c1-c1ccccc1	18.6%	-20.3%	1.4%	-0.5%	/
Cc1cc(C(=O)Nc2c(F)cc(F)cc2Br)cs1	-7.7%	2.9%	14.7µM*	-4.9%	-13.3%
CN1CCc2ccccc2Cc2[nH]c3ccccc3c2CC1	-13.0%[18.4 µM]	8.28µM*	6.57µM*	/	-5.9%
O=C(NCCCN1CCOCC1)c1[nH]c(C(F)(F)F)nc1-c1ccccc1	6.3%	/	/	/	/
CC1=C(C(=O)Nc2ccccc2)C(c2ccc(Cl)cc2)n2c(s/c(=C/c3cccc(OCC(=O)O)c3)c2=O)=N1 (stereo unspecified)	-21.5%	1.65µM*	4.7%	-3.6%	11.1%
Oc1ccc(-c2nc3cnccn3c2Nc2ccc3c(c2)OCCO3)cc1	-4.7%	/	4.3%	-1.0%	-17.3%
COc1ccc(OC)c(-n2c(CNC3CCN(Cc4ccccc4)CC3)nc3ccccc3c2=O)c1	-6.4%	/	11.7µM*	-0.6%	-1.7%
CC(C)NC(=O)c1ccc2c(=O)n(C3CCCC3)c(=S)[nH]c2c1	19.9%	26.2%	-2.6%	-6.3%	6.8%
Cc1cc(C)c2c(CN3CCN(C/C=C/c4ccccc4)CC3)cc(=O)oc2c1	11.3%	9.28µM*	7.38µM*	-0.9%	-44.9%
Cc1ccc(S(=O)(=O)N2CCCC2C(=O)Nc2ccc(O)cc2)cc1 (stereo unspecified)	14.1%	-21.3%	5.22µM*	-18.8%	4.6%
